Columns and labels:
Test in all cases: PBM binding z-score (relative to random genomic background probes); higher = stronger binding; sequences stand for … in GC…GCGATTGACAGCGTAGAATGAAGG
[1] = system: PPARg:RXRa DBDmut IVT, anti-RXR (DBD mutation: RXRa K156A/R161A, NR concentration 270 nM, RXRa partner concentration 90 nM)
Outline: (§1)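 Binding z-scores take random background probes as their reference. They come from custom Agilent 4×180K protein-binding microarrays incubated 1 h with ligand-free nuclear receptor dimers, with antibodies against each partner (one per run) detecting binding. Scanned fluorescence was regression-normalized.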

[2] = system: PPARg:RXRa IVT, anti-PPARg (NR concentration 270 nM, RXRa partner concentration 90 nM)
Outline: as §1

[3] = system: PPARg DBDmut:RXRa IVT, anti-PPARg (DBD mutation: PPARg1 K132A/R137A, NR concentration 270 nM, RXRa partner concentration 90 nM)
Outline: as §1

[4] = system: PPARg DBDmut IVT, anti-PPARg (DBD mutation: PPARg1 K132A/R137A, NR concentration 270 nM)
Outline: as §1

[5] = system: PPARg homodimer (NR concentration 180 nM)
Outline: as §1

[6] = system: PXR:RXRa (NR concentration 270 nM, RXRa partner concentration 90 nM)
Outline: as §1

[7] = system: PXR homodimer (NR concentration 270 nM)
Outline: as §1

[8] = system: RARa:RXR (NR concentration 270 nM, RXRa partner concentration 90 nM)
Outline: as §1

[9] = system: RARa homodimer (NR concentration 270 nM)
Outline: as §1

[10] = system: RARb:RXRa (NR concentration 270 nM, RXRa partner concentration 90 nM)
Outline: as §1

| Sequence | PBM binding z-score [1] | PBM binding z-score [2] | PBM binding z-score [3] | PBM binding z-score [4] | PBM binding z-score [5] | PBM binding z-score [6] | PBM binding z-score [7] | PBM binding z-score [8] | PBM binding z-score [9] | PBM binding z-score [10] |
| --- | --- | --- | --- | --- | --- | --- | --- | --- | --- | --- |
| AGAATGAGGTTATAGGTAGATCAGGGAAGAAAGT | 2.86 | 2.76 | 1.2 | 1.03 | 1.63 | 1.52 | 1.49 | 1.93 | 1.46 | 1.72 |
| ATCTCTAGGTACGACTCAGTTCAGTGAAGAACGC | 0.59 | 0.456 | 0.443 | 1.02 | 0.793 | 1.4 | 1.82 | 0.363 | 1.28 | 0.504 |
| CCTACTGGGCCATCAGGTCTTTGATATCAACGTT | 4.27 | 4.11 | -0.465 | -0.285 | 0.396 | -0.399 | -0.181 | -0.151 | -0.266 | 0.423 |
| GCTAGCAGGCCATTTGGATCACTCAATGACGGGC | 0.765 | 0.13 | -0.26 | -0.878 | -0.828 | -0.802 | -0.249 | -0.562 | -0.338 | 0.151 |
| CGTCCAAGGTCATAGGAGGTCTGTGAAGACAGAT | 2.76 | 3.51 | 0.436 | 0.0298 | 2.07 | 4.86 | 1.09 | 4.27 | 0.26 | 5.05 |
| TCTAGCAGGCCAGAGGGTCAATCAAGAGGTACGG | 0.793 | 0.929 | -2.08 | -0.99 | 1.31 | 1.76 | -0.442 | 2.63 | -0.831 | 2.25 |
| TCTCGGAGGACACGAAAGGTCAAAGCTCGACATC | 1.72 | 2.11 | -0.166 | -0.0155 | 3.27 | 5.39 | 1.21 | 5.48 | 1.41 | 4.55 |
| TCTATTAGTTGAAGGGCAACTGACGAGTCCGTTT | 2.25 | 0.905 | 0.468 | 0.573 | 0.905 | 0.88 | 0.479 | 1.08 | 1.44 | 1.6 |
| GCGACTGGGGCATCAACAGGTTACCATAACTTAA | 3.85 | 3.26 | 0.132 | -0.496 | 0.784 | 0.139 | -0.425 | 0.551 | -0.516 | 0.911 |
| CAAACTAGGTCAAGGTGAAAGTCGGTTTGTGCCA | 8.58 | 8.62 | 2.55 | 1.53 | 1.47 | 1.65 | 0.138 | 2.19 | 0.4 | 4.2 |
| ATATGTAGGTTATCGGGCCATTCAGTTTGCGCAT | 7.31 | 6.82 | 2.32 | 3.56 | 1.89 | 0.605 | 1.06 | 0.558 | 1.09 | 1.08 |
| ACTAGCAGGCCAAGTTTGGCTCACTCAAACAAAG | 0.281 | 0.0532 | -0.751 | -1.04 | -0.78 | -0.576 | -0.582 | -0.454 | -0.674 | 0.218 |
| CGTCCAAAGTCATAGGAGGTCAGTGAAGACAGAT | 0.497 | 1.53 | 0.0341 | 0.213 | 1.59 | 3.35 | 1.12 | 2.86 | 1.34 | 2.7 |
| ATATGTAGGTTACATCCGGGTTATTCAGGCTATG | 7.44 | 7.16 | 4.04 | 2.37 | 3.3 | 1.2 | 0.531 | 1.57 | 0.67 | 1.35 |
| GCTAGTTGGTCAGTAGAAGGTCACACACCGGTCG | 1.12 | 2.07 | -0.208 | 0.144 | 2.88 | 3.18 | 1.11 | 3.73 | 0.845 | 3.19 |
| ATATGTAGGTTACATCCGGGCCATTCAGGCTATG | 7.19 | 7.09 | 3.74 | 3.02 | 0.583 | 0.633 | 0.119 | 0.816 | 0.221 | 1.15 |
| CCGACTGGGGCGAAGGTTACCATACTCAGTACGA | 1.13 | 2.83 | -0.805 | -0.462 | 0.137 | 0.261 | -0.624 | 0.961 | -0.33 | 0.726 |
| TCTTGTGGATCAACAGGAGGTTAAGAAAGATCGA | 1.35 | 0.812 | 0.186 | 1.07 | 0.476 | 0.621 | -0.304 | 0.932 | -0.244 | 0.59 |
| GATGCAGGGTCAGCTAGAGGCCAGAGTATGGAAA | 0.505 | 1.63 | -0.437 | -1.46 | 2.73 | 3.3 | -0.237 | 4.56 | 0.285 | 4.1 |

| Sequence | PBM binding z-score [1] | PBM binding z-score [2] | PBM binding z-score [3] | PBM binding z-score [4] | PBM binding z-score [5] | PBM binding z-score [6] | PBM binding z-score [7] | PBM binding z-score [8] | PBM binding z-score [9] | PBM binding z-score [10] |
| --- | --- | --- | --- | --- | --- | --- | --- | --- | --- | --- |
| TCGATTAGGTTAGGGGCATTCAGAATGGCGTCGA | 1.99 | 0.798 | -0.691 | 0.33 | 1.07 | 0.603 | 0.447 | 0.692 | 0.352 | 1.57 |
| TCATATACGTAAACAGGTGAAAGTCCGTAAGTTA | 2.72 | 1.26 | 1.21 | 1.05 | 1.24 | 1.19 | 0.801 | 1.68 | 1.67 | 0.855 |
| TCTCGAAGGACACGAAGGTCAGAGCTTTCCAGAG | 1.58 | 1.03 | -0.558 | -0.971 | 1.64 | 1.54 | 0.219 | 2.12 | 0.163 | 3.34 |
| GCATATAGGTAATACAAGGTGAAAGACCGATTGT | 3.84 | 3.44 | 0.445 | 0.718 | 0.0891 | 0.523 | -0.102 | 1.49 | 0.624 | 0.568 |
| GCTATTAGTTGAAAGGGCGACCGAATGATTCTCG | 0.652 | -0.0504 | -0.223 | -0.65 | 0.251 | -0.1 | -0.523 | 0.097 | -0.0879 | 0.699 |
| TCTAGTTGGTCACGGCGGTCACACACGACGGGTA | 2.36 | 3.13 | 1.09 | 1.25 | 1.16 | 0.555 | 0.174 | 0.871 | 0.669 | 2.52 |
| ATCGAAAGTTCGAGGTGAGTATAGAGAAAGGGAA | -0.474 | 0.844 | 0.383 | 0.642 | 0.238 | 0.98 | 0.157 | 1.01 | -0.05 | 2.53 |
| TAGCCTAAGTCAGATCGGGCCAGTATACGCTATA | -0.799 | -0.632 | -0.42 | -0.19 | -0.984 | -0.436 | -0.363 | -0.593 | -0.92 | -0.258 |
| AATACAGGGTCACTAGGGCAGAGTAGGTACGAAT | 4.88 | 6.25 | 2.07 | 2.29 | 3.08 | 3.51 | 1.1 | 4.65 | 1.32 | 4.27 |
| TGAATGAGGTAATAAGATCAGGGAACGTTGCAAA | 0.356 | 1.03 | 0.129 | -0.853 | -0.59 | -0.275 | -0.242 | -0.0415 | -0.474 | -0.231 |
| TAGCCTAGGTCATGGGCCATTATACCACGCGAAC | 1.69 | 3.57 | 0.221 | -0.316 | 1.41 | 1.81 | -0.0788 | 2.65 | -0.113 | 3.98 |
| CCTAGTTGGTAAAGGTCACACACGCTATAGGTAC | 1.96 | 4.31 | 1.8 | 2.57 | 5.56 | 5.79 | 2.18 | 6.31 | 3.99 | 5.22 |
| ACTATTAGTTGTCTTAGGGCAACCGATACGACGC | 0.0563 | 0.447 | 1.35 | 1.18 | 0.545 | -0.171 | 0.0491 | -0.0308 | 0.604 | 0.618 |
| TCGAGTAGGTTACCAATCGGGCATTCAGCTTTCT | 3.13 | 2.4 | -0.0689 | -0.723 | -0.473 | -0.159 | -0.753 | -0.172 | -0.843 | 0.778 |
| AGAACGATGGCAATGAGTTGATAGCACGGGTGGC | -0.597 | -0.751 | 0.0197 | -0.258 | -0.596 | -0.563 | -0.0123 | -0.325 | -0.149 | -0.604 |
| CCTTACGGGTCACTCACAGGTTATAGCATTTGGA | 3.1 | 3.43 | 0.37 | 0.401 | 3.21 | 3.56 | 0.559 | 4.46 | 1.29 | 3.77 |
| ATCGAAAGGTCGACGAGGTGAATATACACCGTTT | 0.98 | 2.07 | 1.87 | 0.44 | 2.04 | 3.88 | 1.24 | 4.49 | 1.02 | 3.94 |
| TCTTGTAGATCAACAGGTTAAGAAAGCTGGCCAA | 1.96 | 0.82 | 0.047 | 0.206 | 0.081 | 0.51 | 0.0471 | 0.981 | -0.173 | 0.375 |
| CCAGGCAGGTGAGAAGGTAACTCAGCCTCGATTA | 0.637 | 0.291 | -1.38 | -1.33 | -0.318 | -0.256 | -0.513 | -0.0086 | -0.442 | 0.36 |

— the supplement of paper PMC6555819
